Several values for one entry are separate records, joined by “and”; a condition that tells them apart may be missing. Identical values can stand only once. Records with an inconclusive call do not appear. More than one record can exist for a structure, and the calls need not agree. Activity calls are given as the source filed them. Calls follow the shape of the dose curve; as a rule, active = well fitted inhibition curve with a large enough effect in the repeat runs; inconclusive = weak or mixed curves; inactive = no such curve, though single readings can be large or run the other way.
biological target: Cytochrome P450 2C19 (Homo sapiens) (UniProt P33261); experiment: Cytochrome P450 Family 2 Subfamily C Member 19 (CYP2C19) small molecule antagonists: luciferase reporter qHTS assay (AID 1671197); conditions: P450-Glo CYP2C19 enzyme, luciferin luminescence, 1 h; series mostly up to 115 µM; activity change, negative = inhibition: at the top concentration; also: nearly all actives have a fitted effect of over 65% in size
In short: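 P450-Glo CYP2C19 screening system; proluciferin substrate; DMSO compound stocks; 10 min RT preincubation; NADPH regeneration, 1 h at 37C; luciferin detection reagent, 20 min RT; luminescence as RLU.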
% is scaled to controls: 0 for no effect and ±100 for the full control effect; potency is read from the fitted curve at half-maximal effect.

Cytochrome P450 2C19 (Homo sapiens), sequence (P33261 whole entry, looked up): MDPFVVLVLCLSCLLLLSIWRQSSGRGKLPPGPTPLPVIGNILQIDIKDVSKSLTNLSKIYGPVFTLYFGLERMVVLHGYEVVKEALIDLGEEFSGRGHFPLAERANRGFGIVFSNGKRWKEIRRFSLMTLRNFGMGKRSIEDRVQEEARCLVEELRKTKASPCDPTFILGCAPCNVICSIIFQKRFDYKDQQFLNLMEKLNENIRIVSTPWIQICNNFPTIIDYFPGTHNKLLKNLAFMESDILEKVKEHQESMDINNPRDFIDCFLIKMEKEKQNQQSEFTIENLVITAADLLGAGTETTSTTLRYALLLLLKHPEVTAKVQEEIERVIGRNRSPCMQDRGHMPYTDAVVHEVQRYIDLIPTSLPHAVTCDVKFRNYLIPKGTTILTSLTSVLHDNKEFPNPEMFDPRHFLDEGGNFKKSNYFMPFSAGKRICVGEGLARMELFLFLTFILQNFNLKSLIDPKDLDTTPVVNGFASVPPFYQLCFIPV

| SMILES | Potency | activity change, negative = inhibition |
| --- | --- | --- |
| COC(=O)c1ccc(C)cc1 | inactive |  |
| CN(C)/N=N/c1nc[nH]c1C(N)=O | inactive |  |
| CC(C)(C)c1cccc(C(C)(C)C)c1O | 55.1 µM (active) and inactive |  |
| C=CC(C)(O)CCC=C(C)C (stereo not given) |  | -23.5% (inactive) |
| O=C(O)CCCCCCCCCCCC(=O)O | 17.6 µM (active) and 39.9 µM (active) |  |
| COc1ccc(-c2coc3cc(O)cc(O)c3c2=O)cc1 | 20.2 µM (active) and 28.3 µM (active) |  |
| CC(C)[N+](C)(CCOC(=O)C1c2ccccc2Oc2ccccc21)C(C)C | inactive |  |
| CN(Cc1cnc2nc(N)nc(N)c2n1)c1ccc(C(=O)N[C@@H](CCC(=O)O)C(=O)O)cc1 | inactive |  |
| CC(C)=CCO | inactive |  |
| CC(=O)[C@H]1CC[C@H]2[C@@H]3CC=C4C[C@@H](O)CC[C@]4(C)[C@H]3CC[C@]12C | inactive |  |

biological target: Cytochrome P450 2C9 (Homo sapiens) (UniProt P11712); experiment: Cytochrome P450 Family 2 Subfamily C Member 9 (CYP2C9) small molecule antagonists: luciferase reporter qHTS assay (AID 1671198); conditions: P450-Glo CYP2C9 enzyme assay, luciferin luminescence; series mostly up to 115 µM; activity change, negative = inhibition: at the top concentration; also: nearly all actives have a fitted effect of over 50% in size
In short: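 Enzyme-substrate mix preincubated with compound 10 min at room temperature; reaction started with NADPH regeneration solution, 1 h 37C. Luminescent luciferin product read after 20 min detection reagent.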

Cytochrome P450 2C9 (Homo sapiens), sequence (P11712 whole entry, looked up): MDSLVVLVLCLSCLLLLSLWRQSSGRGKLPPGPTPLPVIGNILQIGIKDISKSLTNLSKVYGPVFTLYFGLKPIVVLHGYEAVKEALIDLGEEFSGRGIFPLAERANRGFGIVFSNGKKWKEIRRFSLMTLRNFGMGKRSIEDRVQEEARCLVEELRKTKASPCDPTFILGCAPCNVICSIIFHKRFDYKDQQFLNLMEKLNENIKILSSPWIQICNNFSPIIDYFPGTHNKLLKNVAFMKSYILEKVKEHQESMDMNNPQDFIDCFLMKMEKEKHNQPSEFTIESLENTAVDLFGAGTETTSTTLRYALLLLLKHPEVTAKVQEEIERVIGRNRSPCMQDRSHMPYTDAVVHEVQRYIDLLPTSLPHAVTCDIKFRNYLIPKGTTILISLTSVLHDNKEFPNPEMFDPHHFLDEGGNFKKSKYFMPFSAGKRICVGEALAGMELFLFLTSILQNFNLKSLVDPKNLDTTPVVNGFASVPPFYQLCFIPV

| SMILES | Potency | activity change, negative = inhibition |
| --- | --- | --- |
| CC1(C)C(C=C(Cl)Cl)C1C(=O)OCc1cccc(Oc2ccccc2)c1 (stereo not given) | 15.8 µM (active) and 8.94 µM (active) |  |
| Cc1cccc(Nc2ccccc2C(=O)O)c1C | 31.7 µM (active) and 30.9 µM (active) |  |
| CCC(Cc1c(I)cc(I)c(N)c1I)C(=O)O (stereo not given) | 30.7 µM (active) and 30.9 µM (active) |  |
| O=S1(=O)CCCO1 | inactive |  |
| C[C@]12C=CC(=O)C=C1CC[C@H]1[C@@H]3C[C@@H](O)[C@](O)(C(=O)CO)[C@@]3(C)C[C@H](O)[C@@]12F | 20 µM (active) |  |
| Nc1ccc(O)c(N)c1 | 35.3 µM (active) and 71 µM (active) |  |
| COC(=O)C(C)Oc1ccc(Oc2ncc(C(F)(F)F)cc2Cl)cc1 (stereo not given) | inactive |  |
| C[C@]12CC[C@@H]3c4ccc(O)cc4CC[C@H]3[C@@H]1CC[C@@H]2O | inactive |  |
| C[C@]12CC[C@@H]3c4ccc(O)cc4CC[C@H]3[C@@H]1CC[C@H]2O | 11.4 µM (active) and inactive |  |
| COC(=O)c1ccc(C)cc1 | inactive |  |
| [Na+] | inactive |  |
| CC(C)[N+](C)(CCOC(=O)C1c2ccccc2Oc2ccccc21)C(C)C | inactive |  |
| NCCN |  | -7.59% (inactive) |

biological target: Cytochrome P450 1A2 (Homo sapiens) (UniProt P05177); experiment: Cytochrome P450 Family 1 Subfamily A Member 2 (CYP1A2) small molecule antagonists: luciferase reporter qHTS assay (AID 1671199); conditions: P450-Glo CYP1A2 enzyme, luciferin luminescence, 1 h; series mostly up to 115 µM; activity change, negative = inhibition: at the top concentration; also: nearly all actives have a fitted effect of over 50% in size
In short: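 Inhibition of CYP1A2 conversion of proluciferin to luciferin, detected by luminescence. Reaction run 1 h at room temperature with NADPH regeneration after brief compound preincubation.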

Cytochrome P450 1A2 (Homo sapiens), sequence (P05177 whole entry, looked up): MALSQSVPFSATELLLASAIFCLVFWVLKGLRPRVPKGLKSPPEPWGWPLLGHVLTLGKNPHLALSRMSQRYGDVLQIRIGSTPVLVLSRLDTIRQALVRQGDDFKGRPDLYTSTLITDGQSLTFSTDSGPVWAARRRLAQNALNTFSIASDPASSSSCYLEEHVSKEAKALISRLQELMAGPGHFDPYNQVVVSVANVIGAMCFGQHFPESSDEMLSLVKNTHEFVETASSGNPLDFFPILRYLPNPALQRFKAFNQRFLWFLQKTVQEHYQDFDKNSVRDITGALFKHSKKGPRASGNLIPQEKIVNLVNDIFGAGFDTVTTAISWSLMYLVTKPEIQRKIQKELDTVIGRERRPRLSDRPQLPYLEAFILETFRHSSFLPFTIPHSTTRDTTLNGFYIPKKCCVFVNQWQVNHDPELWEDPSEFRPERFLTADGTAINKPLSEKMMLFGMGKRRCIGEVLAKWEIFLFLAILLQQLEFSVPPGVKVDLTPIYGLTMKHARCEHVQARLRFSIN

| SMILES | Potency | activity change, negative = inhibition |
| --- | --- | --- |
| C=C[C@H]1CN2CC[C@H]1C[C@@H]2[C@@H](O)c1ccnc2ccc(OC)cc12 | inactive |  |
| c1ccc2cc3ccccc3cc2c1 | 653 nM (active) and 502 nM (active) |  |
| NC[C@H](O)c1ccc(O)c(O)c1 | inactive |  |
| [O-]/[N+](=N\O)c1ccccc1 | 22.2 µM (active) and 25.2 µM (active) |  |
| c1ccc2ncccc2c1 | inactive and 35.6 µM (active) |  |
| C[C@]12C=CC(=O)C=C1CC[C@H]1[C@@H]3C[C@@H](O)[C@](O)(C(=O)CO)[C@@]3(C)C[C@H](O)[C@@]12F | inactive |  |
| CCC/C=C/C=O |  | -22.4% (inactive) |
| C=C[C@@]1(C)CC(=O)[C@]2(O)[C@@]3(C)[C@@H](O)CCC(C)(C)[C@@H]3[C@H](O)[C@H](OC(C)=O)[C@@]2(C)O1 | inactive |  |
| CCCCCCCCCCCCCO | inactive and 26.1 µM (active) |  |
| CN(C)/N=N/c1nc[nH]c1C(N)=O | inactive and 34.7 µM (active) |  |
| CC(C)(C)c1cccc(C(C)(C)C)c1O | 39 µM (active) and 63.3 µM (active) |  |
| C=CC(C)(O)CCC=C(C)C (stereo not given) |  | -7.71% (inactive) |
| COc1ccc(-c2coc3cc(O)cc(O)c3c2=O)cc1 | 32 µM (active) and 35.6 µM (active) |  |
| CN(Cc1cnc2nc(N)nc(N)c2n1)c1ccc(C(=O)N[C@@H](CCC(=O)O)C(=O)O)cc1 | inactive |  |
| CC(C)=CCO |  | -11.8% (inactive) |
| CC(=O)[C@H]1CC[C@H]2[C@@H]3CC=C4C[C@@H](O)CC[C@]4(C)[C@H]3CC[C@]12C | inactive |  |
| NCCN |  | -3.98% (inactive) |

— PubChem BioAssay (Tox21)
